These results are taken from PubChem BioAssay AID1347156 (National Center for Advancing Translational Sciences (NCATS), 2019).

Each structure is given as a SMILES string. Inconclusive results are not listed. Activity calls are given as the source filed them. The call rests on the fitted dose curve; in most records, active means well fitted cell-killing curve with a large enough effect; inconclusive means small, poorly fitted or top-dose-only effect; inactive means flat fitted curve, though single readings scatter.
On the % scale 0 is the no-effect control and ±100 the full control effect; potency means the concentration at half of the fitted maximal effect.

The assay is described as follows: DAPI mCherry counterscreen qHTS for Zika virus inhibitors. Further: nearly all actives have a fitted effect of over 55% in size. To be noted: Vero cells, DAPI nuclear count cytotoxicity, imaging 48-72 h, infected with Zika reporter virus, MOI 1; series mostly up to 32.6 µM; activity change, negative = cell loss: at the top concentration. The procedure, abridged: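 Vero cells (5,000/well), plated overnight, given compounds then recombinant ZIKV-mCherry at MOI 1 for 48-72 hrs at 37 degrees C; PFA-fixed, Hoechst-stained and imaged; nuclei counted and mCherry-positive cells scored as percent infection.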
(A counterscreen serves to expose hits that act by an unwanted route or on another target.)
In the case of `O=C(Nc1cccc(C(=O)Nc2ccc(S(=O)(=O)O)c3cc(S(=O)(=O)O)cc(S(=O)(=O)O)c23)c1)Nc1cccc(C(=O)Nc2ccc(S(=O)(=O)O)c3cc(S(=O)(=O)O)cc(S(=O)(=O)O)c23)c1`, the “activity change, negative = cell loss” value is -9.54% [at 16.3 µM] (inactive).

With `CN(C)CC[C@H](CSc1ccccc1)Nc1ccc(S(=O)(=O)NC(=O)c2ccc(N3CCN(Cc4ccccc4-c4ccc(Cl)cc4)CC3)cc2)cc1[N+](=O)[O-]`, the Potency is 5.01 µM (active).

In the case of `CCOC(=O)c1cccc(NC(=O)CSc2ncc3c(n2)-c2ccc(Cl)cc2N(Cc2ccccc2)S3(=O)=O)c1`, the “activity change, negative = cell loss” value is -13.5% (inactive).

With `C/C=C/C=C/C=C/C(=O)O[C@@H]1[C@@H](OC)C2=C(C(=O)N(C(CCC(=O)O)C(=O)O)C2)[C@@]2(C)CCCC(C)(C)[C@H]12` (some centres undefined), the “activity change, negative = cell loss” value was -13.5% [at 16.3 µM] (inactive).

As to `O=C(Nc1ccc(S(=O)(=O)N2CCOCC2)cc1)c1cc(Cl)ccc1NS(=O)(=O)c1ccc(Cl)s1`, the Potency is 15.8 µM (active).

Regarding `O=C(O)c1cc(-c2ccc(C(F)(F)F)cc2)nc2n[nH]c(-c3ccccc3)c12`, the “activity change, negative = cell loss” value is -12.5% (inactive).

As to `CCC(=O)O[C@H]1[C@H](O[C@@H]2[C@@H](C)[C@H](O[C@H]3C[C@@](C)(OC)[C@@H](O)[C@H](C)O3)[C@@H](C)C(=O)O[C@H](CC)[C@@](C)(O)[C@H](O)[C@@H](C)C(=O)[C@H](C)C[C@@]2(C)O)O[C@H](C)C[C@@H]1N(C)C`, the Potency was 35.5 µM (active).

Turning to `O=C(Nc1ccc(Oc2ccc(Cl)cc2)c(Cl)c1)c1cc(I)cc(I)c1O`, the Potency is 10 µM (active).

On to `Cc1ccc([C@@H]2CC=C(C(=O)O)[C@H](c3ccc(C(C)(C)C)cc3)N2S(=O)(=O)c2ccc(C)cc2)cc1`, for which the Potency is 31.6 µM (active).

Consider `C/C(=C\c1ccc(C(=O)O)cc1)c1ccc2c(c1)C(C)(C)CCC2(C)C`, for which the Potency was 20 µM (active).

`C[C@H](NC(=O)C(=O)Nc1ccccc1C(C)(C)C)C(=O)N[C@@H](CC(=O)O)C(=O)COc1c(F)c(F)cc(F)c1F`: the “activity change, negative = cell loss” value was -2.7% (inactive).

For `Oc1cc2ccccc2c2ccccc12`, the Potency is 10 µM (active).

Regarding `COc1ccc(-c2ccccc2)cc1NS(=O)(=O)c1cc(Cl)cc(Cl)c1O`, the Potency was 11.2 µM (active).

`COc1ccc2c(c1)Oc1nc(-c3ccc(C)s3)nc(SCC(=O)Nc3cccc(C(=O)O)c3)c1C2`: the “activity change, negative = cell loss” value is -10.7% (inactive).

For `Nc1c(N=Nc2ccc([N+](=O)[O-])cc2)c(S(=O)(=O)O)cc2cc(S(=O)(=O)O)c(/C=C/c3ccccc3)c(O)c12`, the “activity change, negative = cell loss” value is -17.4% (inactive).

In the case of `C/C(=C\CC/C(C)=C/CC[C@]1(C)CCc2cc(O)cc(C)c2O1)CC/C=C(\C)C(=O)O`, the Potency was 14.1 µM (active).

As for `CC(C)C[C@H](C(=O)O)c1cc(-c2ccc(C(F)(F)F)cc2)cc(-c2ccc(C(F)(F)F)cc2)c1`, the Potency is 11.2 µM (active).

Consider `O=C(Nc1ccc(-c2ccc(Cl)c(Cl)c2)cc1)C1=C(O)c2ccccc2S(=O)(=O)N1`, for which the Potency is 8.91 µM (active).

As to `CCC(C)CCCCC(=O)NC(CCNCS(=O)(=O)O)C(=O)NC(C(=O)NC(CCNCS(=O)(=O)O)C(=O)NC1CCNC(=O)C(C(C)O)NC(=O)C(CCNCS(=O)(=O)O)NC(=O)C(CCNCS(=O)(=O)O)NC(=O)C(CC(C)C)NC(=O)C(CC(C)C)NC(=O)C(CCNCS(=O)(=O)O)NC1=O)C(C)O` (centres undefined), the “activity change, negative = cell loss” value is 9.56% (inactive).

Regarding `CC(C)=CCc1c2c(c3occ(-c4ccc(O)c(O)c4)c(=O)c3c1O)C=CC(C)(C)O2`, the Potency was 8.91 µM (active).

Consider `O=C(Nc1cccc(C(=O)OCc2cc(=O)n3nc(C4CC4)sc3n2)c1)c1cccc(Cl)c1`, for which the “activity change, negative = cell loss” value is -11.2% (inactive).

On to `CC(C)(C)c1ccc(S(=O)(=O)Nc2ccc(O)c(Sc3nc4ccccc4s3)c2)cc1`, for which the Potency is 14.1 µM (active).

Regarding `CC(C)=CCCC1(C)C=Cc2c(O)c3c(c(CC=C(C)C)c2O1)OC12C(=CCCC1C(C)(C)O[C@@]2(C/C=C(\C)C(=O)O)C(=O)O)C3=O` (some centres undefined), the Potency is 15.8 µM (active).

In the case of `COC(=O)c1ccc([C@H]2Nc3ccc(S(=O)(=O)Nc4ccc(C)cc4)cc3[C@H]3C=CC[C@H]32)cc1`, the “activity change, negative = cell loss” value is -12.5% (inactive).

With `N#Cc1c(O)c2c(-c3ccc(-c4ccccc4O)cc3)csc2[nH]c1=O`, the “activity change, negative = cell loss” value was -14.6% (inactive).

In the case of `CCOC(=O)c1ccc(N2C(=O)c3n[nH]c(-c4cccs4)c3C2c2ccc(Cl)cc2Cl)cc1` (centres undefined), the Potency is 11.2 µM (active).

With `Cc1nc(N=Nc2ccc(S(=O)(=O)O)cc2S(=O)(=O)O)c(COP(=O)(O)O)c(C=O)c1O`, the “activity change, negative = cell loss” value was -11.3% (inactive).

Turning to `O=C(O)C(Cc1cc(I)c(O)c(I)c1)c1ccccc1` (centres undefined), the Potency is 4.47 µM (active).

Turning to `CC1(C)CCC(CN2CCN(c3ccc(C(=O)NS(=O)(=O)c4ccc(NCC5CCOCC5)c([N+](=O)[O-])c4)c(Oc4cnc5[nH]ccc5c4)c3)CC2)=C(c2ccc(Cl)cc2)C1`, the Potency is 5.62 µM (active).
